WT yeast gro inh = growth inhibition of WT yeast, mitochondrial fusion screen; mitochondrial fusion phenotypic screen, WT strain; inhibition, % at 10 µM; 190,000 tested, 2.1% active; AID 1362; in the data active = inhibition above about 58%; tested in S. cerevisiae
Lmaj promast = Leishmania major promastigote growth inhibition; Leishmania major promastigotes, resazurin fluorescence viability; 200,000 tested, 9% active; AID 1063; inhibition, % at 10 µM; in the data active = inhibition above about 50%;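 note: promastigotes grown with compound for 44 hours at 28 °C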
Insulin prom inh = TRM-6 insulin promoter activity inhibition. inhibition, % at 2 µM. TRM-6 cells (human fetal islet line), insulin promoter-eGFP reporter, imaging; reporter expression induced with tamoxifen. 130,000 tested, 0.9% active;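 active = inhibition above the mean plus 3 SD, with well images judged a real hit on visual review, cut at about 60% in these data, passing the limit was not always enough; inconclusive = inhibition over the cutoff but images rejected on review; inactive = inhibition not above the cutoff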
Ins promoter up = MIN6 insulin promoter up-regulation | AID 1625 | 190,000 tested, 0.3% active | MIN6 insulin promoter-GFP reporter, high-content imaging; hits give high values | z-score at 5 µM;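 active = z-score above 3 at 5 µM with at least 500 cells counted in the well; inconclusive = wells under 500 cells, flagged as cytotoxic or low count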
Autophagy mod = modulators of autophagy. calls only at 10 µM (by protocol). 190,000 tested, 0.98% active. AID 463193. MEF GFP-LC3 puncta imaging; test concentration mostly 10 µM;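 active = percentage of spot-positive cells more than 3 SD above its plate mean, without a fluorescence outlier flag or 80% toxicity; inconclusive = no clear call, values can overlap the other calls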;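 note: spot-positive cell cutoff set from DMSO-treated cells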
L major 1uM = L. major promastigote growth inhibition, 1 uM repeat; inhibition, % at 1 µM; AID 1258; shares compounds with Lmaj promast; 1,100 tested, 13% active; resazurin fluorescence, 48 h;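 active = inhibition above about 50% in both repeat tests, limit read from the data; inconclusive = one repeat under the set limit, the other over it; inactive = both repeats under the set limit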
* = called active by the depositor. Shown are actives, neighbours in structure and some others; about 11% of the full set was active somewhere.

Results for CN(Cc1ccccc1)C(=O)CSc1nc2ccccc2c(=O)n1Cc1ccco1 ?
WT yeast gro inh: 24; Lmaj promast: 45; Autophagy mod: inactive

How did CCCCCCCCC[n+]1cccc2c3ccccc3ccc21 do in these assays?
WT yeast gro inh: 54; Lmaj promast: 101*; Ins promoter up: inconclusive; Autophagy mod: inactive; L major 1uM: 101*

Results for CCCCn1c(SCC(=O)c2ccccc2)nc2c1c(=O)[nH]c(=O)n2C ?
WT yeast gro inh: 0; Lmaj promast: 5; Insulin prom inh: 44; Ins promoter up: -0.74; Autophagy mod: inactive

How did COc1ccc(Br)cc1CN(C)CC(=O)NCCc1ccccc1 do in these assays?
WT yeast gro inh: 0; Lmaj promast: 1; Ins promoter up: -0.85; Autophagy mod: inactive

How did CC1=Nc2cccc3cccc(c23)N1C do in these assays?
WT yeast gro inh: -6; Lmaj promast: 85*; Insulin prom inh: 50; Ins promoter up: 0.03; Autophagy mod: inactive; L major 1uM: -18

Results for COC(=O)C(Cc1cnc(Cl)s1)(C(=O)OC)c1ccc([N+](=O)[O-])cc1[N+](=O)[O-] ?
WT yeast gro inh: 23; Lmaj promast: 63*; Insulin prom inh: -19; Ins promoter up: -0.78; Autophagy mod: inactive; L major 1uM: -15

What do the screens show for `Cc1ccc(S(=O)(=O)N(CC#N)CC#N)cc1`?
WT yeast gro inh: 4; Lmaj promast: -9; Insulin prom inh: -50; Ins promoter up: 0.77; Autophagy mod: inactive

What do the screens show for `CCOc1ccc(C2N(c3ccc(F)cc3)C(=O)C3CCCN32)cc1OC` (centres undefined)?
WT yeast gro inh: 4; Lmaj promast: -5; Ins promoter up: -0.43; Autophagy mod: inactive

What do the screens show for `Cc1ccc(Cn2c(SCCN3CCCCC3)nc3c2c(=O)[nH]c(=O)n3C)cc1`?
WT yeast gro inh: 0; Lmaj promast: 6

Results for CC1(C)CC2(CC(c3ccccc3F)c3cc(Cl)c(O)cc3O2)NC(=S)N1 (centres undefined) ?
WT yeast gro inh: 28; Lmaj promast: 83*; Insulin prom inh: 25; Autophagy mod: inactive; L major 1uM: -14

Results for COc1ccc(CCNC(=O)COc2ccc(N(C)S(=O)(=O)c3ccc(C)cc3)cc2)cc1 ?
WT yeast gro inh: 14; Lmaj promast: 6; Autophagy mod: inactive

What do the screens show for `Cn1c2ccccc2n2c(=O)c(Cl)c(-c3ccccc3)c(C#N)c12`?
WT yeast gro inh: 18; Lmaj promast: 62*; Insulin prom inh: 8; Ins promoter up: -0.29; Autophagy mod: active; L major 1uM: 0

Results for CC(C)(C)c1nc(SCC(=O)N2CC(=O)Nc3ccccc32)c2ccccc2n1 ?
WT yeast gro inh: 20; Lmaj promast: -6; Insulin prom inh: -20; Ins promoter up: 0.09; Autophagy mod: inactive

Results for OC(CNCc1ccc(F)cc1)(c1ccc(F)cc1)c1ccc(F)cc1 ?
WT yeast gro inh: -6; Lmaj promast: 7; Autophagy mod: inactive

How did CC(C)CN(C(=O)c1ccc(=O)n(C)n1)c1nc2ccccc2s1 do in these assays?
WT yeast gro inh: 9; Lmaj promast: 57*; Insulin prom inh: 41; Ins promoter up: 1.4; Autophagy mod: inactive; L major 1uM: -17

Results for O=c1cc(N2CCCC2)c2ccccc2o1 ?
WT yeast gro inh: -13; Lmaj promast: -4; Ins promoter up: 0.29; Autophagy mod: inactive

What do the screens show for `CCN1CCCC(OC(=O)c2cc(-c3ccccc3Cl)nc3ccccc23)C1` (centres undefined)?
WT yeast gro inh: 15; Lmaj promast: 78*; Insulin prom inh: 6; Ins promoter up: -0.56; Autophagy mod: inactive; L major 1uM: 19

What do the screens show for `Cc1cc(-c2ccccc2)cc(-c2ccccc2)[n+]1C`?
WT yeast gro inh: -11; Lmaj promast: 59*; Ins promoter up: -5; Autophagy mod: inactive; L major 1uM: 7

Results for O=C(Nc1ccc(CN2CCOCC2)cc1)c1cccs1 ?
WT yeast gro inh: 14; Lmaj promast: 96*; Ins promoter up: 0.57; Autophagy mod: inactive; L major 1uM: -11

How did CC1(C)Cc2ccccc2-c2nnc(-c3ccc4ccccc4n3)n21 do in these assays?
WT yeast gro inh: 5; Lmaj promast: 62*; Insulin prom inh: -344; Ins promoter up: -0.23; Autophagy mod: inactive; L major 1uM: 57*

Screening data: PubChem BioAssay, several laboratories
